An excerpt weighted towards active compounds, which were near 6.9% of everything screened.
NS3h inh CB – blocks HCV NS3 helicase binding to DNA | hit rate 1.6% among 16,000 | AID 687043 | inhibition, % at 100 µM | NS3h Cy5-dT15 DNA binding, fluorescence polarization;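 active = inhibition above the average over every tested compound plus 3 SD, cut at about 40% in these data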
Cy5 interf NS3h – Cy5 fluorescence interference, HCV helicase counter-screen; Cy5-dT15 DNA with NS3h; actives lie on both sides; signal over control mean, under 1 quenches; fluorescence interference ratio at 100 µM; hit rate 6% among 16,000; AID 720488;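 active = compound fluorescence over control fluorescence at most 0.8, a quencher, or at least a set upper limit, an enhancer; inactive = ratio between 0.8 and the set upper limit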
Numbers without * were called inactive.

SMILES	NS3h inh CB	Cy5 interf NS3h
Cc1ccc(NC(=O)c2cccc(Cl)c2Cl)c([N+](=O)[O-])c1	10	0.98
Cc1ccc(C(=O)N/C(=C\c2cccc(Br)c2)C(=O)N2CCCCC2)cc1	-4	1
O=C1NC(=S)N(c2ccccc2)C(=O)/C1=C/c1ccc(O)c(Cl)c1	10	1.2*
CCOC(=O)CSCCOc1ccc(/C=C2/C(=O)NC(=O)N(c3ccc(OC)cc3)C2=O)cc1OC	15	0.85
CCOC(=O)c1nc2nc(-c3cccs3)cc(C(F)(F)F)n2n1	8	0.75*
O=C(NC(=S)Nc1ccc(Cl)c(-c2nc3ccccc3o2)c1)c1ccco1	11	1.2*
Cc1ccc(N2CCSC2C(N)=O)cc1 (stereo not given)	4	0.91
CCCc1c(C)c2c(OCC(=O)O)cc(OCC(=O)O)cc2oc1=O	13	0.76*
CC1SC2(C(=O)Nc3ccccc32)N(c2ccccc2)C1=O (stereo not given)	-12	1
CC(=O)Nc1ccc(-n2c(C)cc(/C=C(/C#N)C(=O)Nc3cccc(C)c3)c2C)cc1	4	0.98
O=C(Oc1ccc(Br)cc1C(=S)N1CCOCC1)c1ccc([N+](=O)[O-])cc1	-4	0.97
O=C(Nc1ccccc1)c1ccccc1C(=O)OCCCCCc1cccs1	17	0.85
O=C(NCCN1CCOCC1)C(=O)NCc1ccc(Cl)cc1	7	1.3*
O=C(CCN1C(=O)c2ccccc2C1=O)NCc1ccccn1	7	0.97
COC(=O)CN1C(=O)/C(=C/c2cc(OC)ccc2OC)SC1=S	10	1
CCOc1ccc(-c2cc(C)n3nc(C(N)=O)cc3n2)cc1	6	0.63*
C=CCN1C(=O)c2ccccc2C1(O)c1ccc(OC)cc1 (stereo not given)	9	0.74*
COc1ccccc1N1CCN(/N=C(/C)c2ccc(O)cc2)CC1	-1	0.99
Cc1ccc(S(=O)(=O)NCCNc2ccc([N+](=O)[O-])cc2Cl)cc1	12	0.94
O=C(Nc1ccccc1C(=O)O)c1ccc2c(c1)C(=O)N(c1ccc(Cl)cc1)C2=O	13	1.1
O=C(Oc1ccccc1C(=S)N1CCOCC1)c1ccc([N+](=O)[O-])cc1	2	0.89
COc1ccc(/C=C2\C(=O)N(c3nc(-c4ccc(C)cc4)cs3)N=C2C)cc1	21	0.7*
COc1ccccc1C1NC(=S)NC(C)=C1C(=O)Nc1ccccc1Cl (stereo not given)	14	1.1
Cc1ccc(NC(=O)/C(C#N)=C/c2cccnc2)cc1Cl	2	1
Cc1ccc(N2C(=O)/C(=C/c3cccc(Br)c3)SC2=S)cc1C	-16	1
SMILES	NS3h inh CB	Cy5 interf NS3h
O=c1c2c(nc3cc(-c4cccc(Cl)c4)[nH]n13)CCS2	-51	0.72*
CN(C)Cc1c(O)ccc2cc(-c3nc4ccccc4s3)c(=O)oc12	7	0.99
Cc1cc(C)n2nc(-c3cccc(F)c3)cc2n1	7	0.93
CC1(C)CC(NC(=S)Nc2ccccc2)CC(C)(C)N1	-2	1
COc1ccc(C2CC(C(F)(F)F)n3nc(C(=O)N4CCN(c5ccccc5)CC4)c(Cl)c3N2)cc1OC (stereo not given)	14	0.99
Cc1ccc(S(=O)(=O)N(Cc2ccccc2)c2ccccc2C(=O)NCc2ccccc2)cc1	-2	0.9
O=C(NCC1CCCO1)c1cc2n(n1)C(C(F)(F)F)CC(c1cccs1)N2 (stereo not given)	4	1
CC(=O)c1ccc(NC(=O)C2CC(=O)N(c3ccc(F)cc3)C2)cc1 (stereo not given)	5	1.1
O=C1C2C3C=CC(CC3)C2C(=O)N1/N=C\c1ccc(I)o1 (stereo not given)	-2	1
COc1cc(C2C3=C(CC(C)(C)CC3=O)OC3=C2C(=O)CC(C)(C)C3)cc(OC)c1OC(C)=O	8	1
COc1ccc(C2=C/C(=C/c3ccc([N+](=O)[O-])cc3)C(=O)O2)c(OC)c1	9	0.67*
COC(=O)c1cc2nc(-c3ccc(Br)cc3)cc(C(F)(F)F)n2n1	5	0.99
O=C(/C=C\Nc1ccccc1[N+](=O)[O-])c1ccc2c(c1)OCO2	48*	0.64*
Cc1cc([N+](=O)[O-])ccc1NC(=O)/C=C/c1ccc2c(c1)OCO2	6	1.1
CC(C)CN1C(=O)c2ccc(C(=O)Nc3c[nH]c(=O)[nH]c3=O)cc2C1=O	6	0.66*
C=CCNC(=O)NC(=O)C12CC3CC(CC(C3)C1)C2	4	1.1
Cc1ccc(C(=O)CSc2nc3ccccc3c(=O)n2-c2ccccc2)cc1	22	1
CN(C)c1ccc(/C=C/C(=O)/C=C/c2ccc(N(C)C)cc2)cc1	6	0.98
CCN1C(=O)/C(=C\c2cc(OC)ccc2OC)SC1=S	9	0.76*
COCCCNC(=O)c1ccc(N(C)S(=O)(=O)c2ccccc2)cc1	4	1.1
NC1=NC(=O)/C(=C\c2ccc(-c3ccc([N+](=O)[O-])cc3)o2)S1	-2	1.2*
COc1ccc(C(=O)Oc2cccc(C(=S)N3CCOCC3)c2)cc1	14	0.96
N#C/C(=C\c1cn(-c2ccccc2)nc1-c1cccs1)C(N)=O	2	0.94
Nc1nonc1-n1nnc(CN2CCOCC2)c1CN1CCOCC1	11	1.1
Cc1cc(Nc2ccc(C)c(Cl)c2)n2ncnc2n1	15	0.74*
SMILES	NS3h inh CB	Cy5 interf NS3h
COc1cc(/C=C2/SC(=S)N(CCC(=O)O)C2=O)cc(Br)c1O	17	0.99
O=C(O)CCCN1C(=O)C(=O)C(=C(O)c2ccc(Cl)cc2)C1c1ccc(F)cc1 (stereo not given)	31	1.1
O=C(c1cccc(N2C(=O)C3C4C=CC(C4)C3C2=O)c1)c1cccc(N2C(=O)C3C4C=CC(C4)C3C2=O)c1 (stereo not given)	43*	1.1
CCOc1ccc(C2=C/C(=C/c3ccc(OC)cc3)C(=O)O2)cc1	9	1
COc1ccc(N2C(=O)/C(=C3/C(=O)N(Cc4ccccc4F)c4ccccc43)SC2=S)cc1	7	1.2*
NC(=O)c1ccc[n+](CC(=O)c2cc3ccccc3oc2=O)c1	-7	0.6*
COc1ccc(-c2cc(=O)n3[nH]c(-c4ccc(C)cc4)c(C)c3n2)cc1	2	1.1
O=c1c2c(nc3cc(-c4cccc(F)c4)[nH]n13)CCCC2	10	1.1
Nn1c(-c2ccco2)nc2ccccc2c1=O	9	1.1
CC(=O)Nc1cccc(C(=O)/C=C/c2ccc(/C=C/C(=O)c3cccc(NC(C)=O)c3)cc2)c1	14	1.2
COCCNC(=O)c1ccc([N+](=O)[O-])cc1Cl	-6	0.99
COc1ccc(C2CC(C(F)(F)F)n3ncc(C(=O)NC(C)(C)C)c3N2)cc1 (stereo not given)	8	0.69*
CC(=O)Nc1ccc(NC(=O)c2ccc(Cl)c(Cl)c2)cc1	17	1.2*
CC(=O)Nc1ccc(Oc2ccccc2)cc1	10	0.83
COc1ccc(N2C(=O)C3C(c4ccccc4Cl)OC4(C(=O)c5ccccc5C4=O)C3C2=O)c(OC)c1 (stereo not given)	13	0.95
Cc1cccc(-c2cc(NC(=O)c3ccc(F)cc3)n[nH]2)c1	7	0.99
COc1ccccc1N(CC(=O)NC(C)C)S(=O)(=O)c1ccccc1	-4	1.1
NC(=O)c1ccc(NC(=O)CCC(=O)O)cc1	1	1.1
Cc1cccc(C(=O)Oc2ccc(/C=C3/SC(=S)N(c4ccccc4)C3=O)cc2)c1	4	1.1

Source: PubChem BioAssay (Milwaukee Institute for Drug Discovery)
